Drawing on PubChem BioAssay (NCI), this text covers growth inhibition for 38 molecules.

The panel holds about 79,000 compounds, 15% with a hit somewhere; the sample as a whole holds those more often. Unmarked numbers belong to inactive results. Active and inactive are the calls of the source. Rule as the data show it: active = growth inhibition above about 70%; inactive = the rest. Where a SMILES comes first, the peptide text is derived from it. The star is where a group is joined. Boc = CC(C)(C)OC(=O)*

Test [1] in a line: NCI Yeast Anticancer Drug Screen. Data for the rad50 strain (AID 155).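 Also: 0% = growth of vehicle-only cultures of the same strain.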 The note with it: S. cerevisiae rad50 strain growth inhibition; at 50.0 µM; stronger effect = higher value. The method in brief: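 Vehicle-treated cultures provide the reference for the growth inhibition reported for compound-exposed, repair-deficient yeast.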
The nature of test [2]: NCI Yeast Anticancer Drug Screen. Data for the mec2-1 strain (AID 157). Conditions: S. cerevisiae mec2-1 strain, at 50.0 µM, stronger effect = higher value. The gist of the method: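 Test agents were screened against the mec2-1 yeast strain, with defined DNA repair or cell cycle alteration. Growth was scored as inhibition against vehicle-only controls.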
The nature of test [3]: NCI Yeast Anticancer Drug Screen. Data for the sgs1 mgt1 strain (AID 161).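 Also: 0% = growth of cultures given vehicle only.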 The note with it: S. cerevisiae sgs1 mgt1 strain, at 50.0 µM, stronger effect = higher value. The gist of the method:
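Genetically altered yeast, compound exposure, growth inhibition relative to vehicle.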

Test [4] can be described thus: NCI Yeast Anticancer Drug Screen. Data for the cln2 rad14 strain (AID 165).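 Also: 0% = growth equal to vehicle treated cultures.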 Conditions: S. cerevisiae cln2 rad14 strain, at 50.0 µM, stronger effect = higher value. The method in brief: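 Growth of compound-exposed yeast (cln2 rad14 genotype) measured and expressed as inhibition relative to vehicle.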
A short description of test [5]: NCI Yeast Anticancer Drug Screen. Data for the bub3 strain (AID 167). Conditions: S. cerevisiae bub3 mutant strain, at 50.0 µM, stronger effect = higher value. The gist of the method:
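Mutant yeast screening strain plus compound; vehicle-treated cultures serve as the 0% inhibition reference.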

Test [6] can be described thus: NCI Yeast Anticancer Drug Screen. Data for the mlh1 rad18 strain (AID 175). Conditions: S. cerevisiae mlh1 rad18 strain growth inhibition; at 50.0 µM; stronger effect = higher value. The method in brief: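 In this whole-cell yeast screen, a strain with altered DNA damage repair is challenged with compound, and its growth is measured against matched vehicle-treated controls.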

For `CC(=O)Nc1ccc(/C=N/Nc2c3ccccc3nc3ccccc23)cc1`, the growth inhibition in test [1] is -3.3%; in test [2], 13.8%; in test [3], 0.3%; in test [4], -4.4%; in test [5], 6.75%; in test [6], 0.4%.
Consider `NC(N)=NS(=O)(=O)c1ccc(N=Cc2c3ccccc3nc3ccccc23)cc1`, for which the growth inhibition was 98.7% (active) in test [1]; 99.3% (active) in test [2]; 99.2% (active) in test [3]; 98.8% (active) in test [4]; 96% (active) in test [5]; 98.8% (active) in test [6].
With `CC(C)C(N)C(=O)Nc1nncs1` (stereo not drawn), the growth inhibition is 11.6% in test [1]; -2.15% in test [2]; -8% in test [3]; -10.1% in test [4]; -33.6% in test [5]; -28.6% in test [6].
Turning to `CC(O)C(=O)N(CCO)CCO` (stereo not drawn), the growth inhibition in test [1] was -5.4%; in test [2] it was -21.9%; in test [3], -13.4%; in test [4], -35.8%; in test [5], 3.5%; in test [6] it was 10.3%.
For the molecule `O=c1ccc2ccc(-c3cnc(O)[nH]c3=O)oc-2c1`, the growth inhibition in test [1] was 25.6%; in test [2], 2.05%; in test [3], 5.35%; in test [4], 1.4%; in test [5] it was 2.25%; in test [6], 10.3%.
Regarding `COC(=O)CCS(=O)(=O)Cc1ccccc1`, the growth inhibition was 0.95% in test [1]; -1.3% in test [2]; -6.95% in test [3]; -7.9% in test [4]; -1.65% in test [5]; -0.5% in test [6].
On to `O=C(Oc1ccc(-c2ccc([N+](=O)[O-])cc2)cc1)c1ccccc1`, for which the growth inhibition in test [1] was 29.8%; in test [2] it was 3.9%; in test [3] it was 17%; in test [4], 15.4%; in test [5], 19.9%; in test [6] it was 8.25%.
In the case of `O=C(NC(Cc1c[nH]c2ccccc12)C(=O)O)C(=O)c1c[nH]c2ccccc12` (stereo not drawn), the growth inhibition is -9.9% in test [1]; -14.6% in test [2]; 27.5% in test [3]; 0.9% in test [4]; 15.2% in test [5]; 4.2% in test [6].
As to `O=C(Nc1ncccn1)c1ccc(Cl)cc1Cl`, the growth inhibition in test [1] is -11.9%; in test [2] it was 4.8%; in test [3], 30.6%; in test [4], -21.5%; in test [5], 10.6%; in test [6], 32.3%.
For the molecule `COc1cccc(/C(C#N)=C\O)c1`, the growth inhibition in test [1] is -17.2%; in test [2] it was -36.9%; in test [3], -29.9%; in test [4] it was 3.2%; in test [5] it was -42.9%; in test [6], -8.8%.
As for `Clc1ccc(C(=C=C(c2ccccc2)c2ccccc2)c2ccc(Cl)cc2)cc1`, the growth inhibition in test [1] was 33.7%; in test [2], 13.8%; in test [3], -4.4%; in test [4], 20.7%; in test [5] it was 5.55%; in test [6], 25.9%.
As to `O=c1cc2n(c(=O)n1Cc1ccccc1)CCC2`, the growth inhibition in test [1] was 10.9%; in test [2], 4.25%; in test [3] it was 1.55%; in test [4], 1.5%; in test [5], -3.9%; in test [6] it was -6%.
Regarding `CCCCNc1ccc2c(C)c(Cc3ccccc3)c(=O)oc2c1`, the growth inhibition in test [1] is 9.3%; in test [2] it was -7.5%; in test [3], 20.3%; in test [4], 2.35%; in test [5], 4.65%; in test [6], -11%.
`CC(C)CCCC(C)C1CCC2C3=CCC4CC(=O)CCC4(C)C3CCC21C` (stereo not drawn): the growth inhibition is 30.9% in test [1]; -10.9% in test [2]; 4.65% in test [3]; 4.35% in test [4]; -1.2% in test [5]; 4.5% in test [6].
Take `c1cc2c3c(cccc3c1)N1C(=N2)Sc2nc3ccccc3nc21`: the growth inhibition was 3.15% in test [1]; 13.5% in test [2]; -9.8% in test [3]; -5.2% in test [4]; 13.6% in test [5]; -3% in test [6].
On to `O=CNc1ccccc1-c1ccccc1`, for which the growth inhibition was -33.3% in test [1]; -15% in test [2]; -18% in test [3]; -17.1% in test [4]; -0.15% in test [5]; 2.55% in test [6].
With `COC(=O)c1ccccc1NC(=O)Nc1cc(Cl)ccc1OC`, the growth inhibition was 85.5% (active) in test [1]; 91.2% (active) in test [2]; 90.4% (active) in test [3]; 80.8% (active) in test [4]; 88.2% (active) in test [5]; 88.9% (active) in test [6].
Turning to `CNC(=O)CNC(=O)C(NC(=O)CNC(=O)C1CCCN1C(=O)C(C)NC(=O)C(NC(=O)OC(C)(C)C)C(C)C)C(C)C` (stereo not drawn) (Boc-VAPGVG-NHMe; configuration not given here), the growth inhibition in test [1] was -12.9%; in test [2], -23.6%; in test [3], -11.8%; in test [4] it was -11%; in test [5] it was -16.2%; in test [6], -18.2%.
On to `S=C1c2cc(Cl)ccc2NC(=NC2CCCC2)C2CSCN12` (stereo not drawn), for which the growth inhibition was 7.65% in test [1]; 14.7% in test [2]; 51.5% in test [3]; -3.25% in test [4]; 33.3% in test [5]; 28.5% in test [6].
Turning to `CCCCCCCCCCCCCCC(=O)Cl`, the growth inhibition is 9% in test [1]; 7.25% in test [2]; 5.8% in test [3]; 8.2% in test [4]; -9.95% in test [5]; 8.85% in test [6].
In the case of `O=C(Nc1ccc(N=C=S)cc1Cl)c1cc(Cl)cc(Cl)c1O`, the growth inhibition in test [1] was 82.3% (active); in test [2] it was 56.9%; in test [3], 78.5% (active); in test [4] it was 67.7%; in test [5], 82.5% (active); in test [6], 82.5% (active).
On to `Nc1nc(N)[n+]([O-])c(N)c1NCO`, for which the growth inhibition in test [1] was -4.85%; in test [2], 2.9%; in test [3], -40%; in test [4], -50.8%; in test [5], -14%; in test [6] it was -25.3%.
Turning to `COc1ccc2oc(=O)c(CC=C(C)C)c(O)c2c1C`, the growth inhibition was 23.8% in test [1]; 13.9% in test [2]; -1.65% in test [3]; -10.9% in test [4]; -25.2% in test [5]; -51% in test [6].
Take `CCN(CC)CCC(C)C(Cc1cccs1)OC(C)=O` (stereo not drawn): the growth inhibition in test [1] is 4.1%; in test [2] it was -3.9%; in test [3], -2.95%; in test [4], -39%; in test [5], 35.2%; in test [6], 5.6%.
For the molecule `COc1c(C(=O)O)ccc(C(=O)NCCCCCN(O)C(=O)CCC(=O)NCCCCCN(O)C(=O)CCC(=O)NCCCCCN(O)C(C)=O)c1OC`, the growth inhibition in test [1] was -7.25%; in test [2] it was 4.25%; in test [3] it was -5.35%; in test [4], -24.9%; in test [5] it was -0.6%; in test [6], -28.4%.
Regarding `O=[N+]([O-])C(/C=C(\Cl)[N+](=O)[O-])=C1Nc2ccccc2N1`, the growth inhibition in test [1] was 29.9%; in test [2] it was 45.1%; in test [3], 57.2%; in test [4], 19.4%; in test [5], 21.1%; in test [6], 50.5%.
Turning to `COS(=O)(=O)Cc1ccccc1`, the growth inhibition is -21.6% in test [1]; -15% in test [2]; -16.8% in test [3]; -19.2% in test [4]; -12.3% in test [5]; 8.45% in test [6].
`O=c1[nH]cc(COCC(O)CO)c(=O)[nH]1` (stereo not drawn): the growth inhibition is -27% in test [1]; -10.7% in test [2]; -43.9% in test [3]; 3.95% in test [4]; -29.9% in test [5]; -23.7% in test [6].
Turning to `O=c1ccn2n1Cc1ccccc1C2`, the growth inhibition in test [1] was -25.9%; in test [2] it was -20.8%; in test [3], -17.9%; in test [4] it was 13.3%; in test [5], -6.05%; in test [6], -20.6%.
In the case of `Cc1ccc(Cl)cc1NC(=O)Oc1cc(C)c(Cl)c(C)c1`, the growth inhibition in test [1] was 1%; in test [2] it was 8.2%; in test [3] it was -4.1%; in test [4], 6.85%; in test [5], 25.7%; in test [6], 4.35%.
As to `CCC(O)C1CCCCN1` (stereo not drawn), the growth inhibition was -20.8% in test [1]; -7% in test [2]; -12.2% in test [3]; -4.05% in test [4]; -17.5% in test [5]; -11.2% in test [6].
As to `NC(CCC(N)C(=O)O)C(=O)O` (stereo not drawn), the growth inhibition is -25.4% in test [1]; -20.6% in test [2]; -25.2% in test [3]; -13.5% in test [4]; -13.1% in test [5]; -18.1% in test [6].
In the case of `COc1cc(C(=O)O)cc(OC)n1`, the growth inhibition was 10.8% in test [1]; 4.15% in test [2]; -6.6% in test [3]; -36.4% in test [4]; -16.9% in test [5]; 8.25% in test [6].
Regarding `CC(C)(C)c1ccc(-n2c3nc(=O)n(-c4ccccc4CO)c(=O)c-3cc3ccccc32)cc1`, the growth inhibition in test [1] was -9.75%; in test [2], -12.8%; in test [3], -9.5%; in test [4], -11.6%; in test [5] it was -0.95%; in test [6] it was 4.95%.
As to `C=CSC(=S)Sc1ccccc1`, the growth inhibition in test [1] is 25.6%; in test [2], 28.4%; in test [3], -1.15%; in test [4], 3.45%; in test [5], 19%; in test [6], 12.9%.
Take `COC(=O)COc1ccc(Cl)cc1C(=O)O`: the growth inhibition in test [1] was 23.5%; in test [2] it was 6.1%; in test [3], 9.8%; in test [4], -11.8%; in test [5], 27.5%; in test [6], 17.1%.
With `O=C(O)c1ccccc1N1C(=O)c2ccccc2C1=O`, the growth inhibition is 4.95% in test [1]; -33.2% in test [2]; -4.1% in test [3]; 8.2% in test [4]; 11.2% in test [5]; -1.55% in test [6].
Consider `Cc1cn(C2CC(O)C(CO)O2)c(=O)[nH]c1=S` (stereo not drawn), for which the growth inhibition in test [1] is 9.05%; in test [2], -7.25%; in test [3], -3.5%; in test [4], -37.3%; in test [5], 14.2%; in test [6] it was 13.2%.
